Test results published in the supplement of paper PMC7057948, “A genome-wide approach for identification and characterisation of metabolite-inducible systems” (Nature Communications, 2020).

Legend:
Settings in all cases: inducer concentration 5 mM; 6 h; Cupriavidus necator H16; minimal medium + 0.4% gluconate
[1] = system: AcoR/P_H16_RS19445 acetoin biosensor (pEH052); assay: relative induction of RFP reporter vs primary effector; higher = stronger activation
Description: (§1)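 Orthogonality screen of 21 primary inducers against 21 transcription factor/inducible promoter–mRFP biosensors in C. necator H16 in minimal medium, robotic 96-well format, 5 mM inducer, 30 °C. OD-normalised RFP fluorescence was read 6 h later and expressed as relative induction (%) = 100 × (FL compound − FL uninduced)/(FL primary inducer − FL uninduced); mean of n=4. Cognate pairs (100% by definition) omitted.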

[2] = system: AraC/P_araBAD L-arabinose biosensor (pEH176); assay: as above
Description: as §1

[3] = system: BadR/P_H16_RS27200 cyclohexanecarboxylate biosensor (pEH159); assay: as above
Description: as §1

[4] = system: BenM/P_H16_RS09790 benzoate biosensor (pEH148); assay: as above
Description: as §1

[5] = system: FdsR/P_H16_RS03165 formate biosensor (pEH134); assay: as above
Description: as §1

[6] = system: GabR/P_H16_RS23655 GABA biosensor (pEH256); assay: as above
Description: as §1

[7] = system: HpdA/P_H16_RS24175 L-tyrosine biosensor (pEH158); assay: as above
Description: as §1

[8] = system: OapR/P_H16_RS01330 beta-alanine biosensor (pEH147); assay: as above
Description: as §1

[9] = system: PcaQ/P_H16_RS30145 3,4-dihydroxybenzoate biosensor (pEH161); assay: as above
Description: as §1

[10] = system: PhgR/P_H16_RS05530 phenylglyoxylate biosensor (pEH155); assay: as above
Description: as §1

[11] = system: SauR/P_H16_RS13695 sulfonatoacetate biosensor (pEH157); assay: as above
Description: as §1

[12] = system: TtdR/P_H16_RS10665 tartrate biosensor (pEH083); assay: as above
Description: as §1

[13] = system: XdhR/P_H16_RS05055 xanthine biosensor (pEH154); assay: as above
Description: as §1

[14] = system: heterologous L-rhamnose-inducible system; assay: as above
Description: as §1

[15] = system: heterologous acrylate-inducible system; assay: as above
Description: as §1

[16] = system: heterologous cumate-inducible system; assay: as above
Description: as §1

[17] = system: heterologous itaconate-inducible system; assay: as above
Description: as §1

[18] = system: AcoR/P_H16_RS19445 acetoin biosensor (pEH052); assay: relative induction of RFP reporter vs primary effector (background-corrected); higher = stronger activation of the biosensor
Description: (§2)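 C. necator H16 strains, each carrying one of 21 transcription factor/inducible promoter–mRFP biosensor plasmids, were grown in minimal medium in 96-well plates (robotic platform). Each was exposed to 46 structurally or metabolically related compounds at 5 mM at 30 °C. OD-normalised RFP fluorescence was read 6 h later and expressed as relative induction (%) = 100 × (FL compound − FL uninduced)/(FL primary inducer − FL uninduced); mean of n=4.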

[19] = system: AraC/P_araBAD L-arabinose biosensor (pEH176); assay: as above
Description: as §2

[20] = system: BenM/P_H16_RS09790 benzoate biosensor (pEH148); assay: as above
Description: as §2

[21] = system: FdsR/P_H16_RS03165 formate biosensor (pEH134); assay: as above
Description: as §2

[22] = system: GabR/P_H16_RS23655 GABA biosensor (pEH256); assay: as above
Description: as §2

[23] = system: HpdR/P_H16_RS18295 3-hydroxypropanoate biosensor (pEH010); assay: as above
Description: as §2

[24] = system: KynR/P_H16_RS14030 L-kynurenine biosensor (pEH136); assay: as above
Description: as §2

[25] = system: NahR/P_H16_RS08125 salicylate biosensor (pEH042); assay: as above
Description: as §2

[26] = system: OapR/P_H16_RS01330 beta-alanine biosensor (pEH147); assay: as above
Description: as §2

[27] = system: PcaQ/P_H16_RS30145 3,4-dihydroxybenzoate biosensor (pEH161); assay: as above
Description: as §2

[28] = system: PhgR/P_H16_RS05530 phenylglyoxylate biosensor (pEH155); assay: as above
Description: as §2

[29] = system: PhhR/P_H16_RS18365 L-phenylalanine biosensor (pEH137); assay: as above
Description: as §2

[30] = system: SauR/P_H16_RS13695 sulfonatoacetate biosensor (pEH157); assay: as above
Description: as §2

[31] = system: TtdR/P_H16_RS10665 tartrate biosensor (pEH083); assay: as above
Description: as §2

[32] = system: XdhR/P_H16_RS05055 xanthine biosensor (pEH154); assay: as above
Description: as §2

[33] = system: heterologous inducible system pEH002 (rhamnose/acrylate/cumate/itaconate set); assay: as above
Description: as §2

[34] = system: heterologous inducible system pEH020 (rhamnose/acrylate/cumate/itaconate set); assay: as above
Description: as §2

[35] = system: heterologous inducible system pEH040 (rhamnose/acrylate/cumate/itaconate set); assay: as above
Description: as §2

[36] = system: heterologous inducible system pEH086 (rhamnose/acrylate/cumate/itaconate set); assay: as above
Description: as §2

[37] = system: NahR/P_H16_RS08125 salicylate biosensor (pEH042); assay: relative induction of RFP reporter vs primary effector; higher = stronger activation
Description: as §1
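Wherever relative induction of RFP reporter vs primary effector (background-corrected) is given: RFP excited at 585 nm with emission read at 620 nm, culture medium blanks subtracted from fluorescence and absorbance prior to normalisation.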

O=C(O)c1ccccc1O [salicylate]
relative induction of RFP reporter [1]: -1.02% | relative induction of RFP reporter [2]: -0.0255% | relative induction of RFP reporter [3]: -0.169% | relative induction of RFP reporter [4]: 1.72% | relative induction of RFP reporter [5]: -11.3% | relative induction of RFP reporter [6]: 1.28% | relative induction of RFP reporter [7]: -0.0712% | relative induction of RFP reporter [8]: -0.51% | relative induction of RFP reporter [9]: -0.391% | relative induction of RFP reporter [10]: -0.369% | relative induction of RFP reporter [11]: 0.0177% | relative induction of RFP reporter [12]: -0.317% | relative induction of RFP reporter [13]: -0.278% | relative induction of RFP reporter [14]: 0.019% | relative induction of RFP reporter [15]: -1.06% | relative induction of RFP reporter [16]: 0.792% | relative induction of RFP reporter [17]: -0.0867%

O=C(O)C[C@H](O)C(=O)O [L-malate]
relative induction of RFP reporter [18]: -0.197% | relative induction of RFP reporter [19]: 0.0102% | relative induction of RFP reporter [20]: -0.00804% | relative induction of RFP reporter [21]: 15.3% | relative induction of RFP reporter [22]: -2.18% | relative induction of RFP reporter [23]: 0.127% | relative induction of RFP reporter [24]: 0.34% | relative induction of RFP reporter [25]: 0.0296% | relative induction of RFP reporter [26]: 0.168% | relative induction of RFP reporter [27]: 0.148% | relative induction of RFP reporter [28]: -0.316% | relative induction of RFP reporter [29]: 0.413% | relative induction of RFP reporter [30]: -0.0175% | relative induction of RFP reporter [31]: 1.58% | relative induction of RFP reporter [32]: 0.88% | relative induction of RFP reporter [33]: 0.00418% | relative induction of RFP reporter [34]: -0.286% | relative induction of RFP reporter [35]: -0.274% | relative induction of RFP reporter [36]: 0.726%

C=CC(=O)O [acrylate]
relative induction of RFP reporter [1]: -1.36% | relative induction of RFP reporter [2]: -0.0252% | relative induction of RFP reporter [3]: -0.281% | relative induction of RFP reporter [4]: 0.00199% | relative induction of RFP reporter [5]: -7.94% | relative induction of RFP reporter [6]: 0.12% | relative induction of RFP reporter [7]: -0.146% | relative induction of RFP reporter [37]: 0.00921% | relative induction of RFP reporter [9]: -0.175% | relative induction of RFP reporter [10]: -0.587% | relative induction of RFP reporter [11]: 0.114% | relative induction of RFP reporter [12]: -0.0524% | relative induction of RFP reporter [13]: -0.215% | relative induction of RFP reporter [14]: 0.000569% | relative induction of RFP reporter [16]: 0.803% | relative induction of RFP reporter [17]: 0.117%

O=C(O)C(=O)c1ccccc1 [phenylglyoxylate]
relative induction of RFP reporter [1]: -2.12% | relative induction of RFP reporter [2]: -0.003% | relative induction of RFP reporter [3]: -0.214% | relative induction of RFP reporter [4]: 16.8% | relative induction of RFP reporter [6]: -2.13% | relative induction of RFP reporter [7]: -0.159% | relative induction of RFP reporter [37]: 0.00691% | relative induction of RFP reporter [8]: -1.44% | relative induction of RFP reporter [9]: -0.114% | relative induction of RFP reporter [11]: 0.0193% | relative induction of RFP reporter [12]: -0.379% | relative induction of RFP reporter [13]: -1.19% | relative induction of RFP reporter [14]: -0.00891% | relative induction of RFP reporter [15]: -2.28% | relative induction of RFP reporter [16]: -1.12% | relative induction of RFP reporter [17]: -0.288%
